Measured values: PubChem BioAssay AID1851 (National Center for Advancing Translational Sciences (NCATS), 2009)
“And” between values parts separate entries of the source, which are not always exact repeats. Equal entries are not always repeated. Out of some 16,000 compounds screened, about 5,100 (32%) were called active. About 25% were inconclusive and are not listed. The call rests on the fitted dose curve; in most records, active means well fitted curve in the direction sought with a large enough effect; inconclusive means small, poorly fitted or top-dose-only effect, or effect the other way; inactive means no such curve, though single readings can be large or run the other way. The list shows a part of the results.
On the % scale 0 is the no-effect control and ±100 the full control effect.

What follows are compounds tested against Cytochrome P450 3A4 (Homo sapiens) (UniProt P08684) (assay: Cytochrome panel assay with activity outcomes). Conditions: recombinant CYP, pro-luciferin dealkylation, luminescence, p450-cyp3a4; series mostly up to 57.1 µM.
Cytochrome P450 3A4 (Homo sapiens), sequence (P08684 whole entry, looked up): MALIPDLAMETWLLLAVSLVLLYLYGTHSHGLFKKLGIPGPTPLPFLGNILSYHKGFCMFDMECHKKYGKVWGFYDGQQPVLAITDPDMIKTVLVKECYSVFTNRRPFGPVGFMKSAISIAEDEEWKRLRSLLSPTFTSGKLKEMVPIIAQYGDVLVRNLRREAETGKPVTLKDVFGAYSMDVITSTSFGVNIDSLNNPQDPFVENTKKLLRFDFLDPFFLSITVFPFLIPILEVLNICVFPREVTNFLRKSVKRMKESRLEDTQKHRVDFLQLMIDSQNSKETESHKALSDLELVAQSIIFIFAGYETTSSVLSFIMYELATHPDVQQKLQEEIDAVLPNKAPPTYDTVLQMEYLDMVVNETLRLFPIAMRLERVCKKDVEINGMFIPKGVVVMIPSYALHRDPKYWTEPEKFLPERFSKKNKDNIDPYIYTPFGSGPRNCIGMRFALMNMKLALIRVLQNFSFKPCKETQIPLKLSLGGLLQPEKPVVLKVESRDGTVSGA
For `CCCOc1ccccc1C1CC(=O)NC(C)=C1C(=O)OCC(C)C` (stereo not given), the AC50 was 28.2 µM (active). For `Cc1cc(OC(=O)c2ccc(Cl)cc2)cc(=O)n1C`, the AC50 was “inactive”. For `CC(C)CN1CC[C@@]2(CCCN(C(=O)c3cc(C(F)(F)F)cc(C(F)(F)F)c3)C2)C1`, the AC50 was 12.6 µM (active). For `Cc1ccc(OCc2ccc(C(=O)Nc3nccs3)o2)cc1C`, the AC50 was 11.2 µM (active). For `Cc1cc(N2CCN(C)CC2)nc2ccc(NC(=O)CCC(=O)NCc3ccco3)cc12`, the AC50 was 15.8 µM (active). For `CN(C)C(=O)CN(c1ccc2c(c1)OCO2)S(C)(=O)=O`, the AC50 was 25.1 µM (active). With `CCOc1ccc(C(F)(F)F)cc1NC(C)=O` the AC50 was “inactive”. `CNc1cc(-c2ccccc2CN(C)C)ncn1` was tested, and the AC50 was “inactive”. `O=S(Cc1ccccc1)CC(O)(c1ccccc1)c1ccccc1` (stereo not given) was tested, and the AC50 was “inactive”. In the case of `CC(C)(C)c1ccc(O)c(CN(Cc2c(O)ccc3ccccc23)C2CCCCC2)c1`, the activity, negative = inhibition is reported as -11.1% [at 11.4 µM] (inactive). With `CC(C)(C)c1ccc(C(=O)Nc2ccc(NC(=O)c3ccco3)cc2)cc1` the activity, negative = inhibition was 11.7% [at 2.29 µM] (inactive). For `COc1ccc(-c2nc3cnc(OC)nc3n(C)c2=O)cc1`, the AC50 was 25.1 µM (active). `c1c[nH]c(CN2CCOCC2)n1` was tested, and the activity, negative = inhibition was -23.7% [at 11.4 µM] (inactive). For `O=C1c2ccccc2C(=O)N1CCSC(=S)N1CCOCC1`, the AC50 was “inactive”. With `COc1cccc(C(C(=O)Nc2ccc(F)cc2)N(C(=O)Cn2nnc3ccccc32)C2CC2)c1` (stereo not given) the AC50 was 2.82 µM (active). In the case of `CC(C)(C)NC[C@@H](O)c1ccc(O)c(CO)n1`, the activity, negative = inhibition is reported as 2.12% [at 11.4 µM] (inactive). `Cc1ccc(OCC(=O)N/N=C\c2c(C)n(C)c3ccccc23)c([N+](=O)[O-])c1` was tested, and the AC50 was 7.08 µM (active). `CCOC(=O)C(C)Sc1nnc(CNC(=O)c2ccc(OC)cc2)n1C1CCCCC1` (stereo not given) was tested, and the AC50 was 0.891 µM (active). With `CC(C)(CC(=O)Nc1ccccc1)C(=O)O` the activity, negative = inhibition was -5.79% [at 11.4 µM] (inactive). In the case of `Cc1cc(/C=N/n2cnnc2)c(C)n1-c1ccc(OCc2ccccc2F)cc1`, the AC50 is reported as 0.224 µM (active). For `COC(=O)c1sccc1NC(=O)c1cc(-c2ccc(C)cc2)nc2ccccc12`, the AC50 was “inactive”. For `CCOC(=O)c1cccc(C(=O)OCC)n1`, the AC50 was “inactive”. In the case of `COC(=O)c1c(-n2c(C)cc(C=O)c2C)sc2c1CCCC2`, the AC50 is reported as 7.08 µM (active). In the case of `Cn1cc(-c2nc3cnc(Oc4ccccc4)nc3n(C)c2=O)c2ccccc21`, the AC50 is reported as “inactive”. `COC(=O)[C@@H]1CC[C@H](C)[C@@H](c2ccc(C)cc2)N1C(=O)c1ccc(/C=N\O[C@@H](C)c2cn([C@H](CO)Cc3ccccc3)nn2)cc1` was tested, and the AC50 was 1.26 µM (active) and 3.16 µM (active). For `Nc1nc(Cl)cc(N2CCOCC2)n1`, the AC50 was “inactive”. For `COc1ccc2nc(/N=C\N(C)C)sc2c1`, the AC50 was “inactive”. In the case of `Cn1c(=O)c2[nH]c(CCC(=O)O)nc2n(C)c1=O`, the activity, negative = inhibition is reported as -3% [at 11.4 µM] (inactive). `CN(C)c1ncc2nc(CCc3ccccc3)c(=O)n(CCc3ccccc3)c2n1` was tested, and the AC50 was 6.31 µM (active). `COC(=O)c1sccc1NC(=O)c1cc(-c2ccc(C)cc2C)nc2ccccc12` was tested, and the AC50 was 7.08 µM (active). `O=C(CN(Cc1ccccc1)S(=O)(=O)c1ccc2c(c1)OCCO2)N/N=C/c1ccc(F)cc1` was tested, and the activity, negative = inhibition was 0.145% [at 2.29 µM] (inactive). In the case of `Cc1ccc(OCC(O)CNC(=O)c2ccccc2C(=O)O)cc1` (stereo not given), the AC50 is reported as 28.2 µM (active). With `COc1ccc(/C=C/c2ccncc2)cc1` the AC50 was 1.58 µM (active). In the case of `CCOC(=O)C(NC(C)=O)C(=O)O` (stereo not given), the AC50 is reported as “inactive”. For `Cc1cc(C(=O)OC2CCOC2=O)c2ccccc2n1` (stereo not given), the activity, negative = inhibition was -7.34% [at 11.4 µM] (inactive). With `O=C(O)[C@@H]1[C@@H](C(=O)NCc2cccnc2)[C@@H]2C=C[C@@H]1O2` the activity, negative = inhibition was -21.1% [at 11.4 µM] (inactive). In the case of `CCOc1ccc(Cc2nc(C)c(CC(=O)N3CCOCC3)c(=O)[nH]2)cc1`, the activity, negative = inhibition is reported as 1.75% [at 11.4 µM] (inactive). `CCOC(=O)CC(=O)CSc1nc(-c2ccccc2)cc(-c2ccc(Cl)cc2)c1C#N` was tested, and the AC50 was 17.8 µM (active). With `Clc1ccc(SCc2cc(-c3ccccc3)no2)cc1` the AC50 was “inactive”. `NCCCNCCCCNCCCN` was tested, and the AC50 was “inactive”. With `CCOC(=O)CCCN` the activity, negative = inhibition was -12.7% [at 11.4 µM] (inactive). In the case of `O=C(c1ccncc1)N1CCC2(CCCN(Cc3ccncc3)C2)CC1`, the AC50 is reported as 5.01 µM (active). `O=C(O)CCc1ccc(-c2ccccc2)[nH]1` was tested, and the activity, negative = inhibition was -13.2% [at 11.4 µM] (inactive). For `Cc1ccc(S(=O)(=O)N(CC(=O)NCCC2=CCCCC2)Cc2ccccc2F)cc1`, the activity, negative = inhibition was -9.36% [at 2.29 µM] (inactive). For `Clc1ccc(C(c2nnnn2C2CCCC2)N2CCN(Cc3ccncc3)CC2)cc1` (stereo not given), the AC50 was 2 µM (active). With `N[C@@H](C(=O)O)c1ccc(C(=O)O)cc1` the AC50 was “inactive”. In the case of `CN(Cc1ccco1)c1ccnc(-c2cccnc2)n1`, the AC50 is reported as 12.6 µM (active). For `Cc1ccc(N2C(=O)c3n[nH]c(C)c3C2c2ccccn2)cc1` (stereo not given), the AC50 was 14.1 µM (active). For `COc1ccc(OC)c2[nH]c(=O)c(CCNC(=O)c3ccc(S(=O)(=O)N(C)C)cc3)cc12`, the AC50 was “inactive”. For `CC(C)(CS)C(=O)N1CCC[C@H]1C(=O)O`, the activity, negative = inhibition was 3.01% [at 25.6 µM] (inactive). For `CN(C)CCOC(=O)[C@@H](c1ccccc1)C1(O)CCCC1`, the activity, negative = inhibition was -9.54% [at 25.6 µM] (inactive). `COC(=O)c1ccc(C(=O)OC)c(NC(=O)CSCc2ccc(Br)cc2)c1` was tested, and the AC50 was 12.6 µM (active). In the case of `COc1ccc2[nH]c(=O)c(NC(N)=S)nc2c1`, the AC50 is reported as “inactive”. In the case of `CCOc1cc(/C=C2\CCC/C(=C\c3cc(Cl)c(O)c(OCC)c3)C2=O)cc(Cl)c1O`, the activity, negative = inhibition is reported as -14.8% [at 2.29 µM] (inactive). With `CS(=O)(=O)Nc1cccc(-c2cncnc2Nc2ccc(F)cc2)c1` the AC50 was 0.316 µM (active).
